Assay [1] concerns Klebsiella pneumoniae. As to conditions: Concentration 20 uM; ASSAY_TEST Inhibition of Bacterial Growth; detection method Absorption (OD600); MEDIA CAMHB; plate type 384well; NBS; CORNING #3640; time 18 hr.
For assay [2], the system named is Candida albicans. The conditions noted are these: 20 µM.
Assay [3] relates to Cryptococcus neoformans. The conditions noted are these: Concentration 20 uM; ASSAY_TEST Inhibition of Fungal Growth; detection method Resazurin; Absorption (OD600-OD570); plate type 384well; NBS; CORNING #3640.

Potency and affinity values are given separately.

For `CCCCc1ccc(NC(=O)Nc2ccc(O[C@H]3CCCC[C@@H]3N(C)c3ccccc3)c(F)c2)cc1`, the Inhibition in assay [1] is 12.88%; in assay [2] it was 1.16%; in assay [3], -1.2%.

As to `COc1ccc(CN2CCOc3ccc(C(C)(O)CN(C)C)cc3C2)cc1C` (stereo unspecified), the Inhibition in assay [1] is 16.19%; in assay [2], 4.72%; in assay [3] it was -11.35%.

With `CC(C)C(Oc1cccc2ccccc12)C(=O)O` (stereo unspecified), the Inhibition in assay [1] stood at 6.53%; in assay [2], 8.4%; in assay [3], 4.84%.

Consider `CC(C)(C(=O)Nc1ccc(F)cc1)n1cc(-c2ccccc2F)cn1`, for which the Inhibition in assay [1] is 12.71%; in assay [2], 7.41%; in assay [3], -7.47%.

Regarding `OCCc1ccc(Nc2nccc(-c3nnc4ccccn34)n2)cc1`, the Inhibition in assay [1] is 15.28%; in assay [2], 3.06%; in assay [3] it was -9.75%.

With `Cc1ccc(S(=O)(=O)Nc2ccc(CN3CCN(C(=O)c4cccc(C#N)c4)CC3)cc2)cc1`, the Inhibition was 10.93% in assay [1], -0.01% in assay [2] and -7.61% in assay [3].

For the molecule `O=C(NC1=NCCS1)c1sc2cc(F)ccc2c1Cl`, the results for the Inhibition in assay [1], in assay [2] and in assay [3] were 1.67%, 8.69% and -16.39%, respectively.

For the molecule `Cc1ccc(Oc2ccc(NC(=O)CNc3ccccc3N3CCCC3=O)cc2)cc1`, the Inhibition in assay [1] is 9.79%; in assay [2], 2.74%; in assay [3], -10.82%.

For the molecule `CS(=O)(=O)c1ccc(C(=O)N(CC2CCCO2)c2nc3ccccc3s2)cc1[N+](=O)[O-]` (stereo unspecified), the Inhibition is 7.4% in assay [1], 3.23% in assay [2] and -10.33% in assay [3].

On to `Cc1cc(Cl)c(S(=O)(=O)N2CCCC2)cc1OCC(=O)NC1CCCCC1`, for which the values for the Inhibition in assay [1], in assay [2] and in assay [3] were 2.55%, 9.11% and -9.39%, respectively.

Take `CC1CCCN(C(=O)C(C)Nc2cc(Cl)ccc2N2CCOCC2)C1` (stereo unspecified): the Inhibition in assay [1] is 10.27%; in assay [2], 5.64%; in assay [3], -4.76%.

Regarding `c1ccc(Oc2ccc(-c3cc(CN4CCOCC4)[nH]n3)cc2)cc1`, the results for the Inhibition in assay [1], in assay [2] and in assay [3] were 7.99%, 4.1% and -6.41%, respectively.

Values taken from ChEMBL document CHEMBL4513149, “CO-ADD screening of MMV (CH) - MMV compounds” (2021).
